PubChem BioAssay (Tox21)
Results filed as inconclusive are left out. Active and inactive are the calls of the source. Unless noted, calls come from the whole dose curve; as a rule, active = well fitted curve in the direction sought with a large enough effect in the repeat runs; inconclusive = weak or mixed curves; inactive = no such curve, though single readings can be large; an effect the other way counts as inactive or inconclusive.

Legend:
[1] = qHTS assay to identify small molecule agonists of the NFkB signaling pathway - cell viability counter screen (AID 1159515; calls by dose curve; note: series mostly up to about 61 µM; nearly all actives have a fitted effect of over 55% in size)
Method in brief: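 Parallel cytotoxicity counter screen in ME-180 cells carrying an NFkB-response-element beta-lactamase reporter, 2,000 cells/well. Compound exposure lasted 5 hr at 37 C, 5% CO2. Cell viability was quantified by CellTiter-Glo luminescence.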

[2] = qHTS assay to identify small molecule agonists of the endoplasmic reticulum stress response signaling pathway (AID 1159516; active = well fitted activation curve with a large enough effect in the signal ratio in the repeat runs, not every such curve was filed as active; the % refers to the signal ratio)
Method in brief: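 Using a HeLa line with an ESRE-driven beta-lactamase gene, agonist activity was measured by FRET substrate fluorescence (460 and 530 nm emission) after cells were treated with compounds for 5 hr at 37 C and 5% CO2.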

[3] = qHTS assay to identify small molecule agonists of the endoplasmic reticulum stress response signaling pathway - cell viability counter screen (AID 1159517; calls by dose curve;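 note: HeLa cells carrying an ER stress response element beta-lactamase reporter; series mostly up to about 61 µM; nearly all actives have a fitted effect of over 50% in size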)
Method in brief: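 ESRE-bla HeLa cells (1,500/well) were plated overnight at 37 C and exposed to compounds for 5 hr. After the 2 hr beta-lactamase substrate read, CellTiter-Glo went into the same wells, and luminescence was read after 30 min at room temperature.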

[4] = qHTS assay to identify small molecule antagonists of the retinoid-related orphan receptor gamma (ROR-gamma) signaling pathway - cell viability counter screen (AID 1159520); note: nearly all actives have a fitted effect of over 50% in size
Method in brief: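 Cytotoxicity was read from cellular ATP (CellTiter-Glo luminescence) after 16 hr at 37 C with 1 uM doxycycline induction. The inducer was added 2 hr after compound transfer to Tet-on ROR gamma CHO cells.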

[5] = target: Nuclear receptor ROR-gamma (Homo sapiens) (UniProt P51449); test: qHTS assay to identify small molecule antagonists of the retinoid-related orphan receptor gamma (ROR-gamma) signaling pathway (AID 1159521;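 note: CHO cells with doxycycline inducible ROR-gamma driving an RORE luciferase reporter; top concentration of the series differs between compounds; nearly all actives have a fitted effect of over 50% in size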)
Method in brief: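 Decreased RORE-driven luciferase luminescence indicates antagonism. Tet-on RORγ CHO cells received compound, then 1 uM final doxycycline 2 h later; signal read after 16 h incubation.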

[6] = qHTS assay to identify small molecule agonists of the AP-1 signaling pathway - cell viability counter screen (AID 1159525; calls by dose curve; note: nearly all actives have a fitted effect of over 55% in size)
Method in brief: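 Intracellular ATP by Cell Titer Glo luminescence (30 min, RT) in the same ME-180 AP-1-bla wells after the 5 h compound exposure at 37 °C. Normalised to tetra n-octyl ammonium bromide and DMSO controls.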

[7] = qHTS assay to identify small molecule agonists of the AP-1 signaling pathway (AID 1159526; calls by dose curve)
[8] = target: Retinoic acid receptor RXR-alpha (Homo sapiens) (UniProt P19793); test: qHTS assay to identify small molecule agonists of the RXR signaling pathway (AID 1159527; calls by dose curve; note: nearly all actives have a fitted effect of over 35% in size)
Sequence of Retinoic acid receptor RXR-alpha (Homo sapiens) (P19793 whole entry, looked up): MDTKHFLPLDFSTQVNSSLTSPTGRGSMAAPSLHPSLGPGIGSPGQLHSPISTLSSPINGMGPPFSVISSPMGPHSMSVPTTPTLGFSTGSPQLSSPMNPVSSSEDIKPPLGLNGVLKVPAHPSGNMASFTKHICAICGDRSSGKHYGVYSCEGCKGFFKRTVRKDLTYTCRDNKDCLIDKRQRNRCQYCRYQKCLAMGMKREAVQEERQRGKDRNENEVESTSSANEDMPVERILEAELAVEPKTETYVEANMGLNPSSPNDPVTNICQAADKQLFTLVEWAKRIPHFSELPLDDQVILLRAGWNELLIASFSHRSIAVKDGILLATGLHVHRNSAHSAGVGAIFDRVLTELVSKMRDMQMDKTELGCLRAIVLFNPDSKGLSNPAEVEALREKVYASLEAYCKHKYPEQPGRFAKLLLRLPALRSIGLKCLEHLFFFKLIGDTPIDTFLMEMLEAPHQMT
Method in brief: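 16 hr incubation of compound-treated RXR-alpha-UAS-bla HEK 293T cells (2% charcoal-stripped FBS, 37 C) preceded a 2 hr room-temperature LiveBLAzer FRET substrate step and blue/green fluorescence measurement.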

[9] = qHTS assay to identify small molecule agonists of the RXR signaling pathway - cell viability counter screen (AID 1159529);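 note: HEK 293T cells carrying an RXR-alpha UAS beta-lactamase reporter; series mostly up to about 77 µM; nearly all actives have a fitted effect of over 50% in size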
Method in brief: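 In this parallel viability measure, GeneBLAzer RXR-alpha HEK 293T cells (2% charcoal-stripped FBS) were given a 5 hr preincubation, treated with compounds 16 hr at 37 C, and read by CellTiter-Glo luminescence.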

[10] = qHTS assay to identify small molecule antagonists of the retinoid acid receptor (RAR) signaling pathway - cell viability counter screen (AID 1159551); note: nearly all actives have a fitted effect of over 35% in size
Method in brief: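 ATP-based viability, C3RL4 cells, 6 h at 37 C with 1 uM final retinol co-added after compound; luminescence read 30 min post CellTiter-Glo, RT.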

[11] = qHTS assay to identify small molecule antagonists of the retinoic acid receptor (RAR) signaling pathway (AID 1159552; note: nearly all actives have a fitted effect of over 50% in size)
Method in brief: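 C3RL4 RARE-luc cells, overnight plating; retinol 1 uM final added right after compound; 6 hr 37 C; luciferase read at 30 min RT.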

[12] = qHTS assay to identify small molecule agonists of the retinoic acid receptor (RAR) signaling pathway (AID 1159553)
Method in brief: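 Quantitative high-throughput format: the Tox21 10K library was tested on C3RL4 RARE-luciferase cells for 6 hr at 37 C and 5% CO2, with luminescence measured after a 30 min room-temperature reagent step.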

[13] = qHTS assay to identify small molecule antagonists of the estrogen related receptor (ERR) signaling pathway from Tox21 library - cell viability counter screen (AID 1224834); note: nearly all actives have a fitted effect of over 30% in size
Method in brief: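 Compounds in DMSO were pinned onto ERR cells that had been incubated for 6 h, and the plates were held at 37 C for 17.5 h. CellTiter-Fluor reagent was then added and fluorescence was measured after 30 min.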

[14] = target: Luciferin 4-monooxygenase (Photinus pyralis) (UniProt P08659); test: qHTS assay to identify small molecule inhibitors of firefly luciferase (AID 1224835); note: series mostly up to about 120 µM; nearly all actives have a fitted effect of over 25% in size
Sequence of Luciferin 4-monooxygenase (Photinus pyralis) (P08659 whole entry, looked up): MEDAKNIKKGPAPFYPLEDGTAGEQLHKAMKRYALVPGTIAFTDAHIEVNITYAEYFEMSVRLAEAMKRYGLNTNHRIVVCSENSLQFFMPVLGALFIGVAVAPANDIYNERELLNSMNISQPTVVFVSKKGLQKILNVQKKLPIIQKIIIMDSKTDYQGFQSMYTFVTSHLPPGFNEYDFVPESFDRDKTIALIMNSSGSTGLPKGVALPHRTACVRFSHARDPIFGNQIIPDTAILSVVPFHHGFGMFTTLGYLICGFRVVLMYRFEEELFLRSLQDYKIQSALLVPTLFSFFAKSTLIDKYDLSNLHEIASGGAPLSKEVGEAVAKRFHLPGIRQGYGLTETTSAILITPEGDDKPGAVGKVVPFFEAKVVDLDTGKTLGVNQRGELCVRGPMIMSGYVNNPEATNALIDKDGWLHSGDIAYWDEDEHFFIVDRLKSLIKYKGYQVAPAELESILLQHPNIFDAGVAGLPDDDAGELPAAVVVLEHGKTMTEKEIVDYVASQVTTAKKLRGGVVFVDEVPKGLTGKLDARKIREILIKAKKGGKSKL
Method in brief: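 Inhibition of purified Photinus luciferase is measured by luminescence. Substrate levels (D-luciferin, ATP) sit at their KM values. Each compound is tested in a concentration series.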

[15] = qHTS assay to identify small molecule agonists of the constitutive androstane receptor (CAR) signaling pathway - cell viability counter screen (AID 1224836); note: series mostly up to about 92 µM; nearly all actives have a fitted effect of over 45% in size
Method in brief: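 Using CellTiter-Fluor, viability of HepG2 cells harbouring hCAR and CYP2B6-2.2kb was measured following 23 h incubation with a 15-concentration compound series plus PK11195 (0.75 uM final).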

[16] = qHTS assay to identify small molecule antagonists of the constitutive androstane receptor (CAR) signaling pathway - cell viability counter screen (AID 1224837); note: series mostly up to about 92 µM; nearly all actives have a fitted effect of over 45% in size
Method in brief: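 Cells are seeded, rested 4 hr at 37 C/5% CO2, dosed with compound (15-point series) and 50 nM CITCO, incubated a further 23 hr, and then CellTiter-Fluor reagent is added before fluorescence is read. The line is HepG2 with stable hCAR and CYP2B6-2.2kb.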

[17] = target: Nuclear receptor subfamily 1 group I member 3 (Homo sapiens) (UniProt Q14994); test: qHTS assay to identify small molecule antagonists of the constitutive androstane receptor (CAR) signaling pathway (AID 1224838);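 note: HepG2 cells stably expressing hCAR with CYP2B6 luciferase reporter stimulated by CITCO; nearly all actives have a fitted effect of over 40% in size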
Sequence of Nuclear receptor subfamily 1 group I member 3 (Homo sapiens) (Q14994 whole entry, looked up): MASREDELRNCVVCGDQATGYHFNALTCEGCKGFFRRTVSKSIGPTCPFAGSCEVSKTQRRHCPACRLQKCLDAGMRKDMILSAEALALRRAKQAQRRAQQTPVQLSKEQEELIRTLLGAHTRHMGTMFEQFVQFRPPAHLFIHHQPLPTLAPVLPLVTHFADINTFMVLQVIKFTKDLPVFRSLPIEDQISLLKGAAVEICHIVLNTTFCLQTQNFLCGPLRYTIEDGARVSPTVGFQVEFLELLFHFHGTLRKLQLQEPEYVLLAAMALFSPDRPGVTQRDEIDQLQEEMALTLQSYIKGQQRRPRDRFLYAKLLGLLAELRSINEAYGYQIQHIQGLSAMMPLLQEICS
Method in brief: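 Luminescence from a CYP2B6-2.2kb promoter reporter in hCAR-expressing HepG2 cells reflects CAR signaling. Cells received compounds at 15 concentrations and 50 nM CITCO (final), then incubated 24 h at 37 C/5% CO2.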

[18] = qHTS assay to identify small molecule antagonists of the estrogen related receptor signaling pathway with the pleiotropic PPARgamma coactivator (PGC) from Tox21 10K library - cell viability counter screen (AID 1224840; active = well fitted cell-killing curve with a large enough effect in the repeat runs, not every such curve was filed as active; note: nearly all actives have a fitted effect of over 40% in size)
Method in brief: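 Cell viability is measured by CellTiter-Fluor fluorescence in PGC/ERR cells that receive compounds after a 6-hour attachment period and are then incubated 17.5 hours at 37 C.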

[19] = qHTS assay to identify small molecule antagonists of the vitamin D receptor (VDR) signaling pathway - cell viability counter screen (AID 743225); note: nearly all actives have a fitted effect of over 50% in size
Method in brief: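 Parallel cytotoxicity test: VDR-UAS-bla HEK 293T, 3 nM (final) 1-alpha,25-dihydroxyvitamin D3 with test compound, 16 h, 37C. Endpoint is CellTiter-Glo luminescence in the same wells.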

[20] = target: Nuclear receptor subfamily 1 group I member 3 (Homo sapiens) (UniProt Q14994); test: qHTS assay to identify small molecule agonists of the constitutive androstane receptor (CAR) signaling pathway (AID 1224839);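 note: HepG2 cells stably carrying human CAR and a CYP2B6 luciferase reporter; series mostly up to about 92 µM; nearly all actives have a fitted effect of over 15% in size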
Method in brief: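 Double-stable HepG2 cells (hCAR, CYP2B6-2.2kb) seeded 4 h before compound addition. Exposure 24 h with 0.75 uM PK11195 final. Luciferase detected by ONE-Glo.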

Measured: Potency

O=C(O)P(=O)(O)O
not listed: [19] | [20]
inactive: all other assays above

CCNC(=O)C(C)OC(=O)Nc1ccccc1 (stereo not given)
not listed: [19] | [20]
inactive: all other assays above

O=S(=O)(O)CC(O)CCl (stereo not given)
inactive: all assays above

CC1(C)C(=O)C(C)(C)C1=O
not listed: [20]
inactive: all other assays above

N=C(N)N
inactive: all assays above

O=C(c1ccccc1)c1cccc(O)c1
not listed: [20]
inactive: all other assays above

CC1=C(O)C(=O)CO1
not listed: [20]
inactive: all other assays above

CC(C)(C)NCC(O)COc1cccc2c1CCC(=O)N2 (stereo not given)
inactive: all assays above

CCCCCCCCCCCBr
not listed: [20]
inactive: all other assays above

Cc1cc(C)c(N)c(Cl)c1
inactive: all assays above

CN1C(CCl)Nc2cc(Cl)c(S(N)(=O)=O)cc2S1(=O)=O (stereo not given)
not listed: [20]
inactive: all other assays above

CC(C)OC(=O)C(C(=O)OC(C)C)=C1SC=CS1
not listed: [20]
inactive: all other assays above

CC(=O)OC1CCC(C(C)(C)C)CC1 (stereo not given)
inactive: all assays above
